Source: PubChem BioAssay

Each molecule was assayed on Human papillomavirus type 1a E7 protein (residues 1-88) (assay: HPV1a E7 small-molecule binders, primary screen, biochemical, small-molecule microarray, residues 1-88, 635 nm (AID 1129)). Details: small-molecule microarray binding, fluorescence 635 nm; higher = more signal.

Structure (SMILES) | composite z-score
CN1C=C(C(=O)OCCS(C)(=O)=O)C(C(=O)OCCS(C)(=O)=O)=CC(c2ccc(CO)cc2)=CC1c1cccs1 (stereo not given) | 0.577
CS(=O)(=O)CCOC(=O)C1=CC(CCCO)=CC(C2CC2)N(Cc2cccc(OC(F)(F)F)c2)C=C1C(=O)OCCS(C)(=O)=O (stereo not given) | 0.852
CC(C)[C@H]1NC(=O)[C@@]23C(=O)N[C@@H](Cc4ccccc4)C2[C@H](C)[C@@]2(C)O[C@H]2C3/C=C/C/C=C\CNC(=O)[C@H](Cc2ccccc2)NC1=O (stereo not given in full) | 0.973
Cc1ccc(S[C@]2(C(=O)NCc3ccccc3)CC(=O)N(Cc3cc(C(F)(F)F)cc(C(F)(F)F)c3)[C@@H]2c2ccc(CO)cc2I)cc1 | -0.774
CN(C)C(=O)[C@@]1(Cc2ccccc2N=[N+]=[N-])N=C(c2ccc(OCCCO)cc2)O[C@H]1c1ccccc1 | 1.25
COCC1=C2[C@@H](CCc3ccccc3)OB(O)C[C@@H]2[C@@H]2C(=O)N(C)C(=O)[C@@H]2C1 | 0.003
O=C1C2C=CC(C(O)c3ccco3)N(Nc3ccccc3)C2C(=O)N1c1ccccc1 (stereo not given) | 0.556
NC(=O)[C@H]1[C@@H]2C(=O)O[C@@H](c3ccccc3)[C@@H](c3ccccc3)N2[C@@H](c2ccc(O)cc2)[C@]12C(=O)Nc1ccc(C#CC3=CCCCC3)cc12 | 1.2
C=C(/C(=C/C[C@@H](OC(=O)c1ccncc1)c1cccc(OCCO)c1)c1cnc2ccccc2c1)C(C)C | 1.09
CC(C)[C@H]1NC(=O)[C@@]23C(=O)N[C@@H](Cc4ccccc4)C2[C@H](C)[C@@]2(C)O[C@H]2C3/C=C/CCC/C=C/CNC(=O)[C@H](Cc2ccccc2)NC1=O (stereo not given in full) | 0.369
C=C(COC)/C(=C/C[C@@H](OC(C)=O)c1ccc(CO)o1)c1cc(C(=O)OC)ccc1OC | 0.091
C=CCC(OC(C)=O)[C@@H]1[C@@H](N(Cc2cccc3ccccc23)C(=O)Cc2ccc(F)cc2)c2cc(OCCCO)ccc2N1C(=O)c1ccc(-c2ccccc2)cc1 (stereo not given in full) | -0.0075
CC(=O)NCCCC[C@@H]1NC(=O)[C@H]2C[C@@H](C(=O)NCCCCCNC(=O)CS)[C@@H](c3cccc(OCCO)c3)N2C1=O | 0.616
COCCOC(=O)N1C(=O)[C@@]2(c3cc(C#CCC(C(=O)OC)C(=O)OC)ccc31)[C@H](c1ccc(O)cc1)N1[C@H](c3ccccc3)[C@H](c3ccccc3)OC(=O)[C@H]1[C@@H]2C(=O)NC[C@H](O)c1ccccc1 | 1.19
Cc1ccccc1C(O)C1C=CC2C(=O)N(c3ccccc3)C(=O)C2N1Nc1ccc([N+](=O)[O-])cc1 (stereo not given) | 1.21
Cc1cccc([C@H]2C[C@H]3C(Br)=C[C@@H]2C(=O)[C@]32CO2)c1 | -1.61
CCOC(=O)C=Cc1ccccc1O | 0.923
CCOC(=O)C1=CCC(c2ccccc2)N(S(=O)(=O)c2ccc([N+](=O)[O-])cc2)C1 (stereo not given) | 1.12

Structure (SMILES) | composite z-score
C=C(CCCC)C(=O)CC[C@@H](OC(=O)c1cccnc1)c1ccc(OCCO)cc1 | 0.581
CC(C)C[C@@H]1NC(=O)CNC(=O)[C@@]23C(=O)N[C@@H](Cc4ccccc4)C2[C@H](C)[C@@]2(C)O[C@H]2C3/C=C/C/C=C\CNC1=O (stereo not given in full) | 0.331
[N-]=[N+]=Nc1ccccc1C[C@@]1(C(=O)O)N=C(c2ccc(OCCCO)cc2)O[C@@H]1c1ccccc1N=[N+]=[N-] | 1.25
CCCCC(=O)N(CCN1CCOCC1)[C@@H]1CC(C(=O)NCCO)=C[C@H](Oc2c(I)cc(CO)cc2OC)[C@H]1O | 0.358
COc1ccc(C#Cc2ccc3c(c2)[C@]2(C(=O)N3)[C@H](C(=O)N3CCCCCCC3)[C@H]3C(=O)O[C@H](c4ccccc4)[C@H](c4ccccc4)N3[C@@H]2c2ccc(O)cc2)cc1 | 1.21
CCOC(=O)C1=C[C@@H](c2ccccc2)N(S(=O)(=O)c2ccc(C)cc2)[C@H]1c1ccccc1 | 0.574
COCCOC(=O)N1C(=O)[C@@]2(c3cc(C#CCCO)ccc31)[C@H](C(N)=O)[C@H]1C(=O)O[C@H](c3ccccc3)[C@H](c3ccccc3)N1[C@@H]2c1ccc(OCCO)cc1 | 1.19
C=C(/C(=C/C[C@@H](OC(C)=O)c1ccc(CO)o1)c1cc(C(=O)OC)ccc1OC)C(C)C | 0.659
CCCCCCCCCCC(O)C1C=CC2C(=O)N(C)C(=O)C2N1Nc1cc(OC)c(OC)c(OC)c1 (stereo not given) | 0.242
C=CCC(OC(C)=O)[C@@H]1[C@@H](N(Cc2ccc(-c3ccccc3)cc2)C(=O)Cc2ccc(F)cc2)c2cc(OCCCO)ccc2N1C(=O)Cc1ccc2ccccc2c1 (stereo not given in full) | -0.0842
COCCOC(=O)N1C(=O)[C@@]2(c3cc(C#CCNC(N)=O)ccc31)[C@H](c1ccc(OCCO)cc1)N1[C@H](c3ccccc3)[C@H](c3ccccc3)OC(=O)[C@H]1[C@@H]2C(=O)NC[C@H](O)c1ccccc1 | 0.984
C=C[C@@H](C)[C@H](O)c1ccc(OCCO)cc1 | -0.535
CC(=O)N1CC(C(O)C2C=CC3C(=O)NC(=O)C3N2Nc2ccc(Cl)cc2Cl)c2ccccc21 (stereo not given) | 1.15
Nc1cc(Br)ccc1C(=O)O | 0.319
C=C(CCCC)/C(=C/C[C@H](OC(C)=O)c1ccc(OCCO)cc1)c1cc(C(=O)OC)ccc1OC | 1.04
C=C(COC)/C(=C/C[C@H](OC(C)=O)c1cccc(OCCO)c1)c1cnc2ccccc2c1 | 1.02
C=CCNC(=O)[C@H]1[C@@H]2C(=O)O[C@@H](c3ccccc3)[C@@H](c3ccccc3)N2[C@@H](c2ccc(OCCO)cc2)[C@]12C(=O)N(C(=O)OCCOC)c1ccc(C#Cc3ccc(OC)cc3)cc12 | 1.15
